Assay type in all cases: functional
Experiment [1] has as its system Plasmodium falciparum. In words: GSK_TCMDC: Inhibition of Plasmodium falciparum 3D7 in whole red blood cells, using parasite LDH activity as an index of growth. Test compounds present at 2uM.
In experiment [2] the test system is Plasmodium falciparum. In words: GSK_TCMDC: Inhibition of Plasmodium falciparum Dd2 in whole red blood cells, using parasite LDH activity as an index of growth. Test compounds present at 2uM.
For experiment [3], the system named is HepG2. In words: GSK_TCMDC: Percent inhibition of human HepG2 cell line. Test compounds present at 10uM.

The structures appear in SMILES notation.

What is called Inhibition is the change of the read-out against control, counted positive when it falls.

With `CC(C)c1ccc(NC(=O)c2cccc(CN3CCCN(CC4CCCCC4)CC3)c2)cc1.O=C(O)C(F)(F)F`, the Inhibition in experiment [1] amounted to 85%; in experiment [2], 59%; in experiment [3], 62%.
As to `Cc1ccc(O)c(C(=O)c2cc(C(=O)Nc3ccccc3C)c(=O)n(-c3ccccc3C)c2)c1`, the Inhibition stood at 98% in experiment [1], 81% in experiment [2] and 0% in experiment [3].
With `CS(=O)(=O)Nc1ccc2c(C3CCN(CCC4CCN(C(=O)/C=C/c5ccc(Cl)c(Cl)c5)CC4)CC3)c[nH]c2c1`, the Inhibition in experiment [1] stood at 99%; in experiment [2] it was 63%; in experiment [3] it was 35%.
As to `CCC(Cc1cnc2nc(N)nc(N)c2n1)c1ccc(C(=O)O)cc1` (configuration not stated), the figures for the Inhibition in experiment [1], in experiment [2] and in experiment [3] were 93%, 0% and 15%, respectively.
For `C=CCc1c(C(=O)NCC23CC4CC(CC(C4)C2)C3)nc2ccccc2c1O` the same measures were 86%, 79% and 40%.
The like results for `O=C(NCCNc1ccnc(Nc2ccc(F)cc2)n1)Nc1ccccc1F` were, in that order, 93%, 4% and 22%.
On to `COc1ccc(-n2ccnc2SCC(=O)Nc2cc(Cl)ccc2OC)c(OC)c1`, for which the figures for the Inhibition in experiment [1], in experiment [2] and in experiment [3] were 96%, 92% and 0%, respectively.
In the case of `O=C(O)C(F)(F)F.c1ccc2[nH]c(-c3ccc(-c4ccc(CN5CCN(c6ccncc6)CC5)cc4)cc3)nc2c1`, the Inhibition in experiment [1] turned out to be 100%; in experiment [2] it was 100%; in experiment [3], 48%.
Regarding `COc1ccc2nccc([C@@H](O)CN3CCC(NCc4ccc5cccc(O)c5n4)CC3)c2c1.O=C(O)C(=O)O`, the Inhibition turned out to be 93% in experiment [1], 40% in experiment [2] and 10% in experiment [3].
